# Source: PubChem BioAssay (several laboratories)
# Hits are enriched below; roughly 1.6% of the tested compounds scored in any of these assays.
# PERK inh: block of dimerizer-induced PERK translation repression, primary screen, PERK inhibitor project, CHO PERK-DD cells, SEAP luminescence, HTS | Eukaryotic translation initiation factor 2-alpha kinase 3 (Homo sapiens), Q9NZJ5 | actives 0.17% (n = 220,000) | CHO PERK-DD fusion, SEAP luminescence translation reporter | inhibition, % at 5.6 µM;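 active = inhibition above the mean inhibition of all tested compounds plus 3 SD, set separately per screening campaign, cut at about 2.9% in these data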;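 note: PERK kinase domain activated by AP20187 dimerizer at 100 nM; 0% = DMSO with dimerizer and 100% = rapamycin at 8.4 µM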
# eIF4E 4G PPI: eIF4E–eIF4G protein interaction inhibitors, primary screen, biochemical, uHTS, TR-FRET, eIF4GI fragment; actives 0.37% (n = 220,000); TR-FRET eIF4E-eIF4GI(517-606) binding, 2 h; Eukaryotic translation initiation factor 4E (Mus musculus) + Eukaryotic translation …; inhibition, % at 21.7 µM;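 active = inhibition above about 30%, limit read from the data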;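 note: 0% = full FRET control wells and 100% = background wells lacking eIF4GI fragment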
# eIF4H FP inh: human eIF4H binding inhibitors, primary screen, translation initiation inhibitor project, biochemical, uHTS, fluorescence polarization | Eukaryotic translation initiation factor 4H (Homo sapiens), Q15056 | eIF4H fluorescence polarization binding assay | inhibition, % at 35 µM | actives 0.94% (n = 290,000);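 note: calls also rest on retests at 20 µM and on dose response follow-up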
# PABP FP inh: PABP poly(A) RNA binding inhibitors, primary screen, biochemical, fluorescence polarization, uHTS | calls only at 35 µM | actives 1% (n = 290,000) | Polyadenylate-binding protein 1 (Homo sapiens), P11940 | AID 2014, 2009;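 note: calls also rest on retests at 20 µM and on dose response follow-up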
# Target sequence (P11940 whole entry, looked up): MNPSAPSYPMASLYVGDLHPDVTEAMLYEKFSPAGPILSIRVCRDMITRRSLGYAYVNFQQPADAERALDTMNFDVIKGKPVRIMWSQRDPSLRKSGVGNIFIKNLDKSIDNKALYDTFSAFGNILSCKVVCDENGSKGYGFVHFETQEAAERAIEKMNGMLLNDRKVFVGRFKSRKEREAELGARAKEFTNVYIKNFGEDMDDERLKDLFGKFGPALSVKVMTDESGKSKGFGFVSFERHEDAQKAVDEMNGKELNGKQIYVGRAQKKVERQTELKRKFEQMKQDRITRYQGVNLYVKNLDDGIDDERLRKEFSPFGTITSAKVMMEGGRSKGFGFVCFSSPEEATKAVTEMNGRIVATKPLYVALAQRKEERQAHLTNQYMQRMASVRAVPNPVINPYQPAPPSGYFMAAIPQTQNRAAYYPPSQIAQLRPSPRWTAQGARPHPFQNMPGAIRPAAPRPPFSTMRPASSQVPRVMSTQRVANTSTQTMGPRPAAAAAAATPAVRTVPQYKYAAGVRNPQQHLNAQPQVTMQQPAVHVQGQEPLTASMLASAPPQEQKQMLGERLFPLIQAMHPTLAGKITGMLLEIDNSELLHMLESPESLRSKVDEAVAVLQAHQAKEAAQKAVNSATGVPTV
# PABP1 MLLE inh: inhibitors of PABP1 MLLE–PAM2 peptide binding, primary screen, biochemical, fluorescence polarization, FITC-PAM2, GST-MLLE. inhibition, % at 20 µM. actives 0.36% (n = 360,000). AID 588489, 2011; in the data active = inhibition above about 35%, passing the limit was not always enough;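 note: plate controls were DMSO wells with GST-MLLE for no effect and wells lacking GST-MLLE protein for full effect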
# Active calls of the source: *; i = inactive; ? = inconclusive; / = not tested or not shown; + = active, no number; [ ] = another dose, or the depositor's remark. Unless noted, the rule behind the calls is not given here.
SMILES,PERK inh,eIF4E 4G PPI,eIF4H FP inh,PABP FP inh,PABP1 MLLE inh
O=C(O)C1Nc2c(C(=O)N3CCOCC3)cccc2C2C=CCC12 (centres undefined),1.8,16.5,98.6*,+,31.5
COc1ccc(CCN2CC(C(=O)NCc3cccc(F)c3)CCC2=O)cc1 (centres undefined),/,/,/,/,2.9
O=c1c(/C=N/OCc2ccc(Cl)cc2Cl)c[nH]n1-c1cccc(Cl)n1,0.8,1.5,24.7*,i,-8.1
N=c1c(C(=O)NCCc2ccccc2)cc2c(=O)n3ccccc3nc2n1Cc1ccco1,/,/,92.8*,i,0.4
COc1ccc(CN2C(=O)c3cccnc3C2Nc2cc(Cl)ccc2OC)cc1 (centres undefined),-0.5,98.8*,-0.8,i,9.8
O=C(CCNS(=O)(=O)c1ccc(Cl)cc1)N1CCCCCC1,/,/,1.3,i,15.7
COc1ccc(CC(=O)Nc2nnc(C(C)C)s2)cc1,-0.1,46.5*,-10.1,i,-4.7
Cn1cccc1-c1cc(C(=O)N2CCc3c([nH]c4ccccc34)C2c2ccccn2)[nH]n1 (centres undefined),-1.0,73.4*,2.7,i,-3.2
CCOc1ccc(NC(=O)CSc2nnc(-c3cc(C)[nH]n3)n2N)cc1,/,/,-6.8,i,-7.9
Cc1cccc2cc(-c3nc4ccc(C(=O)O)cc4[nH]3)c(=O)oc12,/,/,64.9*,i,-8.0
COc1cc(CC(=O)NCCc2ccc(S(N)(=O)=O)cc2)cc(OC)c1OC,0.6,81.3*,-1.7,i,-4.2
COC(=O)c1ccccc1NC(=O)COC(=O)/C=C/c1ccco1,-0.4,6.0,53.1*,i,-19.8
O=[N+]([O-])c1cc(CN2CCCC2)c2cccnc2c1O,1.1,10.1,86.6*,i,15.4
C/C(CCc1ccc2c(c1)OCO2)=N\NC(=O)c1ccccc1,0.1,-2.3,11.1,i,1.5
CC(C)c1ccc(NC(=O)c2ccccc2NC(=O)C2CCCCC2C(=O)O)cc1 (centres undefined),/,/,2.2,i,6.7
CCc1ccc(N2CSC3=C(C#N)C(c4cccs4)CC(=O)N3C2)cc1 (centres undefined),0.7,0.2,48.2,i,-25.0
NS(=O)(=O)c1ccc(NC(=S)Nc2ccc(S(=O)(=O)N3CCCC3)cc2)cc1,-0.2,-2.1,10.8,i,43.1*
CCN1CSC(=S)N(Cc2ccc(OC)cc2)C1,0.7,2.1,3.4,i,39.8*
CC(C)c1nc2sc3c(SCCN(C)C)ncnc3c2c2c1CCC2,/,/,/,/,-13.3
CCOc1ncccc1C(=O)N(C)CC(=O)Nc1ccccc1SC,-0.1,-4.3,-8.2,i,-137.1
COc1ccc2nc(NC(=O)CSc3nnc(C)n3N)sc2c1,4.7*,1.0,4.8,i,17.9
N#Cc1ccsc1NC(=O)COC(=O)c1ccc2ccccc2c1,-0.4,-2.2,55.7,+,-34.3
CCOC(=O)c1cc(-c2ccc(OC)cc2)nn1-c1ccccc1C(=O)O,-1.0,33.5*,47.5,i,0.0
CC(=O)c1ccc(NC(=O)c2ccc3nc(-c4ccco4)c(-c4ccco4)nc3c2)cc1,-0.3,46.7*[fluorescence artefact?],103.4*,+,8.1
CC(=O)Nc1ccc2c(=O)n(-c3ccccc3)sc2c1,/,/,/,/,25.9
SMILES,PERK inh,eIF4E 4G PPI,eIF4H FP inh,PABP FP inh,PABP1 MLLE inh
Cc1ccc(C(=O)Nc2ccc(N3CCOCC3)nc2)cc1,0.0,-3.6,14.4,i,13.5
COc1ccc2cc(C#N)c(NC(C)C)nc2c1,0.6,5.6,-6.6,i,5.5
Cc1ccnc(NS(=O)(=O)c2cccs2)c1,1.0,2.4,-1.2,i,-10.9
COc1ccc2[nH]cc(CCNC(=O)CS(=O)(=O)Cc3ccccc3)c2c1,/,/,-3.7,i,4.0
COC(=O)c1c(NC(=O)c2cccc([N+](=O)[O-])c2)sc(C(N)=O)c1C,1.9,0.1,62.8*,+,5.5
N#CCCn1cc(/C=N/NC(N)=S)c(-c2ccc(-c3ccccc3)cc2)n1,0.4,-0.7,1.9*,i,-35.0
C#CCN1C(=O)C(O)(CC(=O)c2ccc(OC)c(OC)c2)c2ccccc21 (centres undefined),-0.2,97.3*,-3.0,i,3.9
CCCC(=O)Nc1nnc(S(=O)(=O)N(CC)c2ccccc2)s1,/,/,-0.2,i,-0.1
Cc1cc(C)c(OCC(=O)OCC(=O)NCC2CCCCC2)c(C)c1,/,/,/,/,-10.3
Cc1cc(C(=O)COC(=O)c2ccc(O)cc2)c(C)n1Cc1ccco1,1.0,2.2,73.7*,+,-15.3
COCCNC(=S)N/N=C(\C)c1ccccc1OC,0.2,-1.8,3.7,i,17.5
Cn1ccsc1=NC(=O)c1ccc([N+](=O)[O-])o1,/,/,80.3*,+,-3.8
CSc1nc(Sc2ccccc2)c2ccccc2n1,0.5,-6.4,0.1,i,18.9
COc1ccc([C@@H]2C[C@H]3CN(Cc4ccccc4OC)C(=O)[C@]34CCCN24)cc1C,-0.2,-2.0,51.6*,+,-23.2
O=C1C(Cc2c[nH]c3ccccc23)NC(=S)N1C1CCCCC1 (centres undefined),1.6,2.3,6.7,i,-49.5
CCOC(=O)C1=C(C)NC(C)=C(C(=O)OCC)C1c1ccc(O)cc1,-0.9,-1.0,7.4*,+,-3.9
CN(C)c1ccc(/C=C(\C#N)C(=O)c2ccccc2)cc1,1.5,-5.7,?,?,i
Cc1cccc(NC(=O)COC(=O)CCc2c[nH]c3ccccc23)c1,/,/,/,/,-6.6
CCCNC(=O)c1nc(C)n(-c2cc(Cl)ccc2Cl)n1,1.4,0.1,5.0,i,6.0
CC(c1ccccc1)C1NC(C(=O)O)CS1 (centres undefined),0.7,8.8,-0.1,i,7.6
CC(=O)OC1C=CCC2C(=O)c3cccc(O)c3C(O)C12 (centres undefined),/,/,/,/,5.6
O=C(NC(=S)Nc1ccc(S(=O)(=O)Nc2nccs2)cc1)c1ccccc1,-0.2,1.6,-1.2,i,39.0*
CCN(C(=O)CSc1nnc(-c2cccc(F)c2)n1N)c1c(N)n(Cc2ccccc2)c(=O)[nH]c1=O,/,/,/,/,11.1
COC1=C/C(=C/c2c(N)n3cc(C)sc3nc2=O)C=CC1=O,0.7,-2.7,60.2*,i,-147.7
CC(C)C(NC=C1C(=O)OC(C)(C)OC1=O)C(=O)O (centres undefined),0.1,/,-13.4,i,-3.8
Nc1cccnc1Sc1cccc(Cl)c1,0.6,6.7,13.9,i,38.2*
COC(=O)CC1=C(C(=O)OC)C(c2ccncc2)C(C#N)=C(N)O1 (centres undefined),0.1,-15.9,108.6,+,3.4
N#Cc1ccsc1NC(=O)CN1CCN(c2ccccc2)CC1,-0.1,8.7,-3.2,i,0.3
COc1ccccc1NC(=O)C1=C(C)NC(=O)NC1c1cc(C)cs1 (centres undefined),-0.3,-1.6,0.6,+,-3.2
Cc1ccccc1-n1c(SC/C(O)=C(\C#N)c2nc3ccccc3[nH]2)nnc1-c1ccncc1,0.0,-1.7,30.6,i,-41.5
